# Compound activity as filed in PubChem BioAssay.
# ATG4B inhibitor = inhibitors of human ATG4B cysteine protease. Q9Y4P1. ATG4B cleavage of LC3-PLA2, NBD-HPC fluorescence, 1 h. inhibition, % at 8.33 µM. hit rate 0.51% among 340,000. AID 504462; in the data active = inhibition above about 40%
# PREPL inh = human PREPL enzyme inhibition; hit rate 0.68% among 320,000; AID 2751; inhibition, % at 5.96 µM; Q4J6C6; recombinant PREPL, fluorescence polarization activity-based probe; in the data active = inhibition above about 43%
# UBC13 polyUb = blocks human UBC13 polyubiquitin chain formation; P61088; TR-FRET; inhibition, % at 20 µM; hit rate 0.47% among 330,000; AID 485273; in the data active = inhibition above about 45%, passing the limit was not always enough
# Target sequence (P61088 whole entry, looked up): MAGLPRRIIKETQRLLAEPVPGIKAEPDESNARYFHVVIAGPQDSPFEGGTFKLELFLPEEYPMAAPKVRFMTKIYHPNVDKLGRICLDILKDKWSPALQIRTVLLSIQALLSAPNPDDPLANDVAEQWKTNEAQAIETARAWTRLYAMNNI
# MEKK2 mut-MEK5 = signal of MEK5 binding to mutant human MEKK2 PB1 domain. bead flow cytometry, Alexa488-MEK5 binding to MEKK2 mutant. hit rate 0.35% among 290,000. percent response, % at 10 µM. AID 1530; in the data active = percent response above about 24%, passing the limit was not always enough
# MEKK3 PB1 HTS = MEKK3-MEK5 PB1 interaction, increase or decrease; bead-based flow cytometry, Alexa488-MEK5 binding to MEKK3; actives lie on both sides; 0 = blocked by unlabeled MEK5, 100 = vehicle; hit rate 1.4% among 290,000; binding response (% of control), % at 10 µM; Q99759;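 active = binding response more than 3 SD above or below the average of its plate-row segment, actives on both sides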;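 note: Alexa488 bead fluorescence after subtracting the streptavidin-only scavenger bead signal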
# MEKK2 WT-MEK5 = raises or lowers MEK5 binding to wildtype human MEKK2 PB1 domain; Q9Y2U5; bead flow cytometry, Alexa488-MEK5 binding to MEKK2 WT; actives lie on both sides; binding response (% of control), % at 10 µM; hit rate 1.1% among 290,000; in the data active = binding response below about 67% or above about 130%
# ATG4B confirm = confirmation of human ATG4B inhibitors; ATG4B protease fluorescent substrate cleavage assay; shares compounds with ATG4B inhibitor; hit rate 92% among 320; inhibition, % at 8.33 µM; in the data active = inhibition above about 39%
# PLA2 ctr = PLA2 (human) inhibition in ATG4B counter-screen; inhibition, % at 8.33 µM; purified PLA2, NBD-C6-HPC fluorescence, 45 min; hit rate 66% among 1,600; shares compounds with ATG4B inhibitor; in the data active = inhibition above about 50%
# Target sequence (P04054 whole entry, looked up): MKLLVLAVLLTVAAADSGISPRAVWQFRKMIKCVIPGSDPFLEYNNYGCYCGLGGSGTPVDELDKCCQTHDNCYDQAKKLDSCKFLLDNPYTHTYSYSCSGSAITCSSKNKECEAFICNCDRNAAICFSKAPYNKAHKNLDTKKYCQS
# Hits are given with their value; n = inactive; x = no result given. Shown are actives, neighbours in structure and some others; about 3.1% of the full set was active somewhere.
SMILES,ATG4B inhibitor,PREPL inh,UBC13 polyUb,MEKK2 mut-MEK5,MEKK3 PB1 HTS,MEKK2 WT-MEK5,PLA2 ctr,others
NC(=O)c1ccc(Oc2ccc(Cl)cc2)c([N+](=O)[O-])c1,59,n,n,n,n,n,58,
COC(=O)C1(CC2CC(c3ccccc3)=NO2)CCN(C(=O)OC(C)(C)C)CC1 (stereo not given),n,n,n,n,n,n,x,
CC(C)c1ccc(NC2CCCN(C(=O)c3cc(C(C)C)[nH]n3)C2)cc1 (stereo not given),43,x,n,n,n,n,n,ATG4B confirm=74
CCn1nc(NS(=O)(=O)c2ccc(NC(C)=O)cc2)c2cc3cc(C)ccc3nc21,n,n,n,n,n,n,x,
Cc1cccc(C(=O)Nc2scc(CC(C)C)c2C(=O)O)c1,73,n,n,n,n,n,68,
CN1CCc2c(sc3nc(SCC(N)=O)n(-c4ccc(Cl)cc4)c(=O)c23)C1,n,n,n,n,n,n,x,
CCOC(=O)c1cccc(N2CC3CNC(=O)C2(C(=O)OC)N3C)c1 (stereo not given),n,n,n,x,x,x,x,
CCN(CC(=O)Nc1ccc2c(c1)OCCO2)C(=O)CCc1ccccc1Cl,n,n,n,x,x,x,x,
O=C(CN1C(=O)COc2ccccc21)NCCCN1CCc2ccccc2C1,76,n,n,n,n,n,n,
Cc1nc(NC(C)c2ccccc2)c2c3c(sc2n1)CCC3 (stereo not given),45.9,n,n,n,n,n,n,
CSc1cccc(NC(=O)CCNS(=O)(=O)c2ccc3[nH]c(=O)oc3c2)c1,n,n,n,n,n,n,x,
O=C(NCCc1nccs1)C1CCC(=O)N(CCc2ccc(Cl)cc2)C1 (stereo not given),n,n,n,n,n,n,x,
COc1cc(OC)cc(-c2nc3ccccc3c(=O)n2OC(=O)c2ccccc2C)c1,45,n,n,n,n,n,n,ATG4B confirm=67
Nc1c(C(=O)CSc2nnc(Cc3ccccc3)o2)c(=O)[nH]c(=O)n1C1CC1,n,n,n,x,x,x,x,
NC(=O)C1CCN(C2=C(NS(=O)(=O)c3ccc(Br)cc3)C(=O)c3ccccc3C2=O)CC1,64,n,n,n,n,n,60,
O=C1CN(c2nc(-c3cccs3)nc3sc4c(c23)CCCC4)CCN1,76,n,n,n,n,n,87,
CCCCNc1c(-c2ccc(OC)c(SC3CCCCC3)c2)nc2cnccn12,n,n,n,x,x,x,x,
C#CCOCCOCCOCCNc1nc(N2CCN(C(=O)[C@H]([C@@H](C)CC)n3cc(CCCCN)nn3)CC2)nc(N2CCN(C(=O)[C@H](C)n3cc(CCC(=O)O)nn3)CC2)n1,n,n,n,n,n,n,x,
COC(=O)C(Cc1ccc(OC(=O)c2ccccc2C)cc1)N1Cc2ccccc2C1=O (stereo not given),71.7,n,n,n,n,n,76.5,
O=S1(=O)N(Cc2ccccc2F)CCCN1Cc1c(F)cccc1Cl,68,n,n,n,n,n,83,
Cc1nc(NS(=O)(=O)c2ccc(Br)cc2)c2c3c(sc2n1)CCC3,68.0,n,n,n,n,n,72.1,
CCc1ccc(N(CC)C(=O)c2cn(C)c(=O)c3ccccc23)cc1,n,n,n,n,n,n,x,
Cc1ccc(N=Nc2c(N)nn(-c3ccccc3)c2N)cc1,57,62,n,n,n,n,71,
CCn1cc(C(=O)OCC(=O)c2cc(C)n(-c3ccccc3F)c2C)c(=O)c2ccc(C)nc21,71.4,n,n,n,n,n,74.8,
Cc1ccc(C)c(Cn2nnc(C(=O)Nc3ccc4c(c3)OCCO4)c2N)c1,55,n,n,x,x,x,65,
SMILES,ATG4B inhibitor,PREPL inh,UBC13 polyUb,MEKK2 mut-MEK5,MEKK3 PB1 HTS,MEKK2 WT-MEK5,PLA2 ctr,others
O=C(CC1S/C(=N/N=C/c2cccs2)NC1=O)Nc1ccc(Cl)c(Cl)c1 (stereo not given),61.2,n,n,n,n,n,n,ATG4B confirm=58.5
COc1ccc(-n2nc3c(N4CCC(C(=O)N5CCCCCC5)CC4)nnc(C)c3c2C)cc1,75,n,n,n,n,n,79,
Cc1cccc(C(CC(=O)NCc2ccco2)c2ccccc2)c1O (stereo not given),n,n,n,n,n,n,x,
C=CCn1c(COc2ccccc2-c2ccccc2)nnc1SCC(=O)NC(=O)NCc1ccco1,75,n,n,n,n,n,85,
O=C(N/N=C/C=C\c1ccccc1[N+](=O)[O-])c1ccccn1,n,n,n,n,n,n,x,
Cc1ccc2nc(N/N=C/c3ccccc3F)nc(-c3ccccc3)c2c1,46.2,n,n,n,n,n,n,ATG4B confirm=75.0
